# ALOX15B inhib: inhibitors of human 15-lipoxygenase 2 (ALOX15B) | purified 15hLO-2, xylenol orange hydroperoxide absorbance | Potency, µM (series often up to 57.1 µM), for inactives: top-dose activity change, negative = inhibition, hits mostly inhibitors | actives 0.56% (n = 110,000) | AID 881; also: nearly all actives have a fitted effect of over 60% in size
# Target sequence (O15296 whole entry, looked up): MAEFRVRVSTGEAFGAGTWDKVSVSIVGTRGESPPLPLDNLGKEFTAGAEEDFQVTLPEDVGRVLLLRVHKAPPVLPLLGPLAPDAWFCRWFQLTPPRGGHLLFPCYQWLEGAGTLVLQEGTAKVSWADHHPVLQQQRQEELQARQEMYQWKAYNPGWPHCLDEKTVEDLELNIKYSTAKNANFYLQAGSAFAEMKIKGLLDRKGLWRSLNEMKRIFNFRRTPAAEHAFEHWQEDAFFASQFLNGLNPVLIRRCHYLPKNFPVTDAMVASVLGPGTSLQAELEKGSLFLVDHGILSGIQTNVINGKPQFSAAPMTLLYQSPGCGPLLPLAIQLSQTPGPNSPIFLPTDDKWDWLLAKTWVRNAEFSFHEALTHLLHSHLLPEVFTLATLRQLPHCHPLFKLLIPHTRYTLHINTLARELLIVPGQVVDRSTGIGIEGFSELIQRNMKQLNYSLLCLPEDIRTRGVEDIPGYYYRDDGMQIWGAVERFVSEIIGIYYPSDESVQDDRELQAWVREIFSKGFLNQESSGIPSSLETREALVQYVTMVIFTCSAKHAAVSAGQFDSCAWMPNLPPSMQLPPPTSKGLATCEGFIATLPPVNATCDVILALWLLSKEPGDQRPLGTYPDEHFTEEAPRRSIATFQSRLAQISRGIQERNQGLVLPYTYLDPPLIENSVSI
#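 Enzyme 50 nM, AA 45 uM, 25 mM Hepes pH 7.5 + 0.01% Triton X-100; cpd preinc 15 min RT, rxn 90 min RT; stop/detect with 200 uM XO + 300 uM Fe(II) in 50 mM H2SO4, 30 min; A573/A405.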
# ALOX12 inhib: inhibitors of human 12-lipoxygenase (ALOX12). P18054. purified 12-hLO, xylenol orange hydroperoxide absorbance. Potency, µM (top dose mostly 57.1 µM), for the others: at the highest dose activity change, negative = inhibition, hits mostly inhibitors. actives 0.12% (n = 150,000). AID 1452; also: nearly all actives have a fitted effect of over 55% in size
#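 Xylenol orange chromogenic assay: hydroperoxide from 12hLO oxidises Fe(II), giving red-shifted Fe(III)-XO absorbance. Conditions: 150 nM enzyme, 40 uM arachidonic acid, 25 mM Hepes pH 7.0, 0.01% Triton X-100, 30 min, room temperature.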
# Starred values were filed as active, the others as inactive; u = inconclusive; x = no result given; [ ] = remark or other dose. This is one part of a sample in which hits are shown more often than they occur. Calls follow the shape of the dose curve; as a rule, active = well fitted curve in the direction sought with a large enough effect; inconclusive = small, poorly fitted or top-dose-only effect, or another doubt; inactive = no such curve, though single readings can be large; an effect the other way counts as inactive or inconclusive. % is scaled to controls: 0 for no effect and ±100 for the full control effect; potency is read from the fitted curve at half-maximal effect.
SMILES,ALOX15B inhib,ALOX12 inhib
COc1ccc(S(=O)(=O)Nc2cc(Sc3ncn[nH]3)c(O)c3ccccc23)cc1,4µM*,u
COCC(=O)N1CCC2(CC1)CN(C(c1ccccc1)c1ccccc1)C2,6%,1%
COc1ccc(C2=CC(c3cc(OC)c(OC)c(OC)c3)NC(=S)N2)cc1 (centres undefined),u,-9%
COC(=O)CN1C(=O)S/C(=C/c2ccc(N3CCCCC3)o2)C1=O,13µM*,-7%
CS(=O)(=O)Nc1cccc(-c2cc(NCc3cccs3)ncn2)c1,-12%,x
CC1(C)CC(Nc2ccc(Nc3ccccc3)cc2)CC(C)(C)N1,4µM*,u
Oc1ccc(NCc2ccccc2OCc2ccccc2F)cc1,13µM*,u
CC(=O)N1CCN(c2ccc(NC(=O)c3ccc(C(C)(C)C)cc3)cc2)CC1,5%[11.4 µM],-3%
O=c1cc(-c2ccccc2O)oc2cc(O)ccc12,-28%,-3%
CCCSC1=N/C(=C\C=C\c2ccco2)C(=O)S1,25µM*,u
Cc1ccc(N=c2ssnc2Cl)cc1,u,28µM*
N#Cc1c(-c2ccco2)c2c([nH]c1=S)CCCC2,-29%,0%
Cc1cccn2c(=O)c3cc(C(=O)NC4CCCC4)c(=N)n(C4CCCC4)c3nc12,6%[2.29 µM],-4%
CC(=O)N1CCN(c2ccc(NCc3ccc(F)cc3)cc2)CC1,25µM*,u
Cc1ccccc1NC(=S)NCCc1c[nH]c2ccccc12,x,-25%
Cc1cc(=O)c2c(O)c(O)ccc2o1,-16%,-24%
O=C(NC(=S)Nc1ccccc1N1CCCC1)c1ccc(-c2cccc([N+](=O)[O-])c2)o1,7.9µM*,u
NCCOB(c1ccccc1)c1ccccc1,20µM*,u
COc1ccc(OC)c(N=c2ssnc2Cl)c1,25µM*,8.9µM*
Nc1c(S(=O)(=O)O)cc(S(=O)(=O)O)c2ccc(N=Nc3ccccc3)c(O)c12,-2%[11.4 µM],-3%[11.4 µM]
CC1CCN(CC[S-])CC1.O.O.[Cl][Pt],-22%[11.4 µM],1%[11.4 µM]
NS(=O)(=O)c1ccc(NC(=O)N2c3ccccc3Sc3ccccc32)cc1,u,16µM*
COC(=O)c1cccc(C23CC4(C2)[C@H](CN(C)[C@@H]4c2ccccc2)C3c2ccc(Cl)nc2)c1 (some centres undefined),-2%,0%
COc1ccc(-n2nc3ccccc3n2)cc1,-8%,-7%
COc1cccc(C2CC(=O)N3CN(c4ccccc4F)CSC3=C2C#N)c1 (centres undefined),u,-18%
SMILES,ALOX15B inhib,ALOX12 inhib
CCOc1ccc(NS(=O)(=O)c2ccc3[nH]cc(C(=O)NCC4CCCO4)c(=O)c3c2)cc1 (centres undefined),-2%,-2%
CN(C)c1ccc(-c2cc(Nc3ccc(F)cc3)ncn2)cc1,-6%,x
C=C(COC)C1=CCC(C(=O)OC)(C(=O)OC)[C@@H](C[N+](=O)[O-])c2ccccc21,x,1%
C=CCOc1ccc2cccc(/C=N/NC(=O)c3cc4cc([N+](=O)[O-])ccc4s3)c2c1,10µM*,0%
CCOC(=O)c1c2ccc(OCC(=O)N/N=C/c3ccc(C)cc3)cc2n2ccccc12,16µM*,-5%
COc1ccc(S(=O)(=O)Nc2ccc(O)c(Sc3ncn[nH]3)c2)cc1,x,-9%
C=C(C(C)=O)C(O)c1ccc2ccccc2c1 (centres undefined),x,0%
O=[N+]([O-])c1ccccc1C1Nc2cccc3cccc(c23)N1,u,-3%
Cc1nc2cnc(N3CCNCC3)nc2n(-c2ccccc2)c1=O,8%,3%
N#CC1=C2SCN(Cc3ccco3)CN2C(=O)CC1c1c(F)cccc1Cl (centres undefined),u,-7%
CCN(CC)[C@@H](C)CN1c2ccccc2Sc2ccccc21,13µM*,u
COc1ccc(OC)c(C2CC(=O)N3CN(c4cccc(Cl)c4C)CSC3=C2C#N)c1 (centres undefined),10µM*,u
CCOc1ccc(NS(=O)(=O)c2ccc3[nH]cc(C(=O)N(CC)CC)c(=O)c3c2)cc1,-1%,16µM*
CC[C@@H](C)CN1C(=O)N[C@@H](c2ccccc2)C(C(=O)OC)=C1C,x,0%[11.4 µM]
Cc1ccc(C2CC(=O)N3CN(Cc4ccco4)CSC3=C2C#N)cc1 (centres undefined),u,-22%
Cc1ccc(CN2C(=O)C[C@@H](NS(=O)(=O)c3ccc4ccccc4c3)C/C=C\C2c2ccc(C)cc2)cc1 (some centres undefined),-13%[0.0915 µM],-1%[0.00818 µM]
Cc1cnc(CNc2cc(-c3ccc(C(=O)N(C)C)cc3)ncn2)cn1,-8%,x
CCOC(=O)CSc1nnc(CNc2cccc(Cl)c2)n1-c1ccccc1,-2%,-10%
COc1c2ccoc2nc2c(OC)c(OC[C@H](O)C(C)(C)O)ccc12,-1%[25.6 µM],0%[25.6 µM]
C#CCN1C(C)=C(C(=O)OC)[C@@H](c2cccc([N+](=O)[O-])c2)C(C(=O)OCC)=C1C,-9%,-4%
O=C(NNc1nc2ccccc2nc1C(F)(F)F)c1ccccc1,x,4%
O=C(O)CCCN1C(=O)/C(=C/c2ccc(-c3nc4ccccc4s3)o2)SC1=S,16µM*,2%
CCC(C)C1NC(=O)C(CCNCS(=O)(=O)O)NC(=O)C(NC(=O)C(CCNCS(=O)(=O)O)NC(=O)C(NC(=O)C(CCNCS(=O)(=O)O)NC(=O)CCCCC(C)C)C(C)O)CCNC(=O)C(C(C)O)NC(=O)C(CCNCS(=O)(=O)O)NC(=O)C(CCNCS(=O)(=O)O)NC(=O)C(C(C)CC)NC1=O (centres undefined),4µM*,u
CCN(c1ccccc1)S(=O)(=O)c1ccc(NC(=S)NC(=O)c2cccs2)cc1,u,25µM*
COc1ccc(CNC(=O)[C@H](C)[C@H]2C[C@]2(C)[C@H](NC(=O)OCc2ccccc2)c2ccccc2)cc1OC,-6%,-4%
SMILES,ALOX15B inhib,ALOX12 inhib
COC(=O)c1ccc(C(NC(=O)OCc2ccccc2)/C(=C/[C@@H](C)C(=O)Nc2ccccc2)c2cccnc2)cc1 (some centres undefined),49%,-1%
COc1ccc(-n2nc3cc(C)c(N)c(Br)c3n2)cc1,10µM*,25µM*
O=c1cc(-c2cc(O)c(O)c(O)c2)oc2cc(O)cc(O)c12,13µM*,-26%
Cc1ccc(C)c(N(CC(=O)N/N=C/c2ccc(-c3ccc([N+](=O)[O-])cc3)o2)S(=O)(=O)c2ccccc2)c1,u,-11%
COc1cccc(C2CC(=O)N3CN(c4cccc(Cl)c4C)CSC3=C2C#N)c1OC (centres undefined),13µM*,u
COc1cc(N=c2ssnc2Cl)c(OC)cc1Cl,25µM*,20µM*
N#CC1=C2SCN(c3ccccc3)CN2C(=O)CC1c1cccs1 (centres undefined),13µM*,u
C/C(=N\Nc1nc(-c2ccccc2)cs1)c1cccs1,x,-4%
CCCCc1nc2c(c3c1C[C@H](C)OC3)CN(S(=O)(=O)c1ccc3c(c1)OCCN3C)CC2,x,0%[11.4 µM]
C=CC(C1=CC(=O)C(OC)=CC1=O)c1ccccc1 (centres undefined),20µM*,-25%
COCC(=O)N1CCC2(CC1)CN(Cc1nccs1)C2,10%,-3%
CN(C)c1ccc(C2(c3ccc(N(C)C)cc3)OC(=O)c3cc(N(C)C)ccc32)cc1,4%,-1%
Cc1ccc(NC(=S)NCCc2c[nH]c3ccccc23)cc1,25µM*,u
COC(=O)c1ccc(C=O)cc1,-7%,5%
CN(CCO)c1nc(N)c2c(N)nc3c(c2c1C#N)CC(=O)N3C1CCCC1,x,-5%
O=C(O)CCCCCN1C(=O)/C(=C\c2ccncc2)SC1=S,x,4%
COCCn1c(=O)c(C)nc2cnc(N3CCNCC3)nc21,0%,-9%
COC(=O)c1ccc(C(NC(=O)OCc2ccccc2)/C(=C/[C@@H](C)C(=O)NCc2cc(C)on2)c2cccnc2)cc1 (some centres undefined),14%,3%
COc1cc(OC)cc(C(=O)NC(=S)NCCc2ccccc2)c1,7.9µM*,4µM*
NCCOc1ccccc1Cc1ccccc1,43%,6%
Cc1[nH][nH]c(=O)c1C(c1ccc(-c2ccc(Cl)cc2Cl)o1)c1c(C)[nH][nH]c1=O,5%,-13%
O=C(O)/C=C\c1c2ccc(=O)c(O)c-2oc2c(O)c(O)ccc12,u,-24%[11.4 µM]
N#CC1=C2SCN(Cc3ccccc3)CN2C(=O)CC1c1ccccc1F (centres undefined),-28%,-14%
